Many of the other results were omitted from the sample, so hits are more common in it than they were.
Pf Dd2 inh: Plasmodium falciparum Dd2 growth inhibition; P. falciparum Dd2 growth, SYBR Green, 72 h; hit rate 4.3% among 120,000; Potency, µM (doses to about 28.9 µM), hits mostly inhibitors; active means well fitted inhibition curve with a large enough effect; further: nearly all actives have a fitted effect of over 65% in size
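Readout: SYBR Green fluorescence, 485 nm excitation, 535 nm emission, after ~16 h lysis at 37C. Before that, Dd2-infected red cells (2.5% hematocrit) grew 72 h with compound, 29 uM top final concentration.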
Each line names hits and unclear results; the compound was inactive in the other large screens.

COc1ccc(NC(=O)c2ccc3c(c2)OCCN(Cc2ncccn2)C3)c(F)c1	none
COc1ccc2c(c1)-c1nc(NC(=O)c3cccc(Br)c3)sc1CC2	Pf Dd2 inh 10µM
COc1ccc(-c2cc(N3CCC(NC(=O)Cc4ccc(Cl)cc4)CC3)n[nH]2)cc1	none
Cc1cc(C(=O)N2CC(c3nnc(-c4ccncc4)o3)C3(CCOCC3)C2)n(C)n1 (stereo not given)	none
CC(C)(C)c1ccccc1NC(=O)CSc1nc(-c2cccs2)cc(C(F)(F)F)n1	none
COc1cccc(N2CCN(C(=O)CCc3conc3-c3ccccc3)CC2)c1	none
COc1ccc(NC(=O)Nc2ccc(C)n(CC(=O)N3CCCCCC3)c2=O)cc1	none
Cc1ccc(C)c(N2CCN(c3nc4ccc(C(=O)c5ccccc5)cc4n4cnnc34)CC2)c1	none
CN1CCCCC12Cc1ccccc1CN(C(=O)c1ccccc1)C2 (stereo not given)	Pf Dd2 inh 8.9µM
Cc1ccc2c(CNC3CCCC3)c(C(=O)O)n(Cc3ccc(F)cc3)c2c1	none
O=C(Cc1cccc(C(F)(F)F)c1)N1CCCc2ncc(C(=O)N3CCC[C@@H]3c3ccc(F)cc3)cc21	none
COCCOC1CCOC2(CCN(C(=O)c3nccc4ccccc34)CC2)C1 (stereo not given)	none
O=C(Cc1c[nH]c2ccccc12)N1CCC(Oc2ccc(-c3noc(C4CC4)n3)cc2)C1 (stereo not given)	none
CN(C)c1ccc(-c2noc([C@@H]3CCCN3Cc3ccc(CO)o3)n2)cn1	Pf Dd2 inh 7.9µM
COCCOc1ccc2c(n1)CCN(C(=O)CC1CCCCC1)C2	none
COc1ccc(Cl)cc1NC(=O)CCC1CCCN(C(=O)CN2CCOC2=O)C1 (stereo not given)	none
COc1ccc(-c2noc([C@@H](C)NCC3CCCC3)c2C(=O)O)cc1	none
COc1cc(OC)c(NC(=O)C(C)n2c(=O)cc(-c3ccccc3)c3c(C)nn(C)c32)cc1Cl (stereo not given)	Pf Dd2 inh 10µM
COC(=O)[C@@H]1Cc2c([nH]c3ccccc23)[C@H]2C[C@@H](NCCN3CCOCC3)C[C@@H](c3ccc(C(F)(F)F)cc3)N21	Pf Dd2 inh 8.9µM
Cc1cnc(C(=O)NC2C[C@H]3CC[C@@H](C2)N3C(=O)c2ccc(C)c(F)c2)cn1 (stereo not given in full)	none
CCCCN(C)CC(O)Cn1cc(/C=C/C(=O)c2ccc(C)cc2)c2ccccc21 (stereo not given)	Pf Dd2 inh 2.51µM
O=C1NCc2ccccc2CC12CCN(Cc1ccccc1)CC2	none
CNC(=O)[C@@H]1CN(C(=O)NCc2cccc(OC)c2)C[C@H]1c1n[nH]c(C)n1	none
COCCN1C(=O)c2ccccc2C(C(=O)Nc2ccc(OC)cc2OC)C12CCCC2 (stereo not given)	none
CCOc1ccc(CC(=O)N2CCc3cc(OC)c(OC)cc3C2COc2ccc3c(C)cc(=O)oc3c2)cc1 (stereo not given)	Pf Dd2 inh 4µM
CCc1noc(-c2cccn3c(CNC(=O)c4cccc(OC)c4)nnc23)n1	none
CN(Cc1cccnc1)C1CN(S(=O)(=O)c2ccc3c(c2)OCCO3)C1	none
CC(C)Cc1nc2ccc(NC(=O)C[C@H]3NC(=O)c4ccccc4NC3=O)cc2[nH]1	none
c1ccc([C@@H]2CNC[C@H]2COc2ccncc2)nc1	none
CC[C@H]1CN(C(=O)Nc2ccccc2)CC[C@H]1CC(=O)NCc1ccc(F)cc1	none
COCCN1CCCC2(CCN(C(=O)COc3cccc(C)c3C)C2)C1=O (stereo not given)	none
CCn1ccc(C(=O)Nc2ccc3ncnc(N4CCCC4)c3c2)n1	none
COCCC1(N(C)C)CCN(C(=O)C2CC2)CC1	none
COCCOc1ccc2c(n1)CCN(C(=O)c1ccnn1C)C2	none
Cc1ccc(-c2ccc3nnc(CNC(=O)c4cccc(N(C)C)c4)n3n2)cc1	none
Cc1ccc(NC2=C(c3ccc(C(F)(F)F)cc3)C(=O)c3ccccc32)cc1C	Pf Dd2 inh 0.79µM
CO[C@@H]1CCOC[C@H]1NC(=O)c1ccccc1OC(F)(F)C(F)F	none
CC(=O)c1ccc(NC(=O)c2ccc3c(c2)N(Cc2cccc(Cl)c2)C(=O)c2ccccc2S3=O)cc1 (stereo not given)	Pf Dd2 inh 11µM
Cc1cnc(C2CCN(C(=O)NC(C)C)C2)n1C(C)C (stereo not given)	none
COc1ccccc1Cc1nc2ccccc2[nH]c1=O	none
Cc1ccc(Nc2c(-c3cccnc3)nc3ccc(C)cn23)cc1	none
CCc1cc(C(=O)N2CCCC(c3nnc(Cn4ccnc4)n3C)C2)ccn1 (stereo not given)	none
O=C(NC1CCCCC1)N1Cc2[nH]cnc2C[C@H]1c1nc(-c2ccc(Cl)cc2)no1	none
CC(=O)N1C[C@@H]2CCCN3CCC[C@@H]([C@H]23)[C@H]1CCCC(=O)NCCC(C)C	none
COC(=O)C1=C(C)N=C2SC=C(CC(=O)NCC3CCCO3)N2C1c1ccc(OC)cc1OC (stereo not given)	none
CCOc1ccc(NC(=O)CN2C(=O)NC3(CCOCC3)C2=O)cc1	none
Cc1ccc(C)c(S(=O)(=O)c2cn(Cc3ccccc3)c3cc(N4CCCC4)c(F)cc3c2=O)c1	Pf Dd2 inh 10µM
CN1CCCCC(CC(=O)Nc2ccc3c(c2)OCCO3)C1=O (stereo not given)	none
Cc1cccc(N(C)C(=O)C(Cc2ccccc2)NS(=O)(=O)c2cccc3nsnc23)c1 (stereo not given)	none
O=C(C1CCCC1)N1CCC(N2CC(OCC3CC3)C23CCOCC3)CC1 (stereo not given)	none
Cc1ccc(C(=O)Nc2nc3ccc(S(=O)(=O)N4CCCC4)cc3s2)cc1	none
CCn1ccc(C(=O)N2CCC3(CC2)CC(N(Cc2ccccc2)C2CC2)CCO3)n1 (stereo not given)	none
CCOc1ccc(NC(=O)c2nnn3cc(C)[nH]c(=O)c23)cc1	Pf Dd2 inh 0.63µM
O=C(NCCc1ccccc1)N(C1CCOCC1)C1CCN(Cc2ccccc2)CC1	Pf Dd2 inh 5.6µM
c1ccc(-n2cnnc2CC2CCNCC2)cc1	none
CCc1nc2c(=O)n(CC(=O)NC(C)c3ccc(F)cc3)nc(C)c2s1 (stereo not given)	none
Cc1cnc(-c2ccccc2)n1CCNC(=O)C1COc2ccccc2O1 (stereo not given)	none
CCN1CCC2(CCC1=O)CN(Cc1cccc3cccnc13)CCN2C (stereo not given)	none
Cc1ccccc1-c1cnc2n[nH]c(-c3ccccc3)c2n1	none
O=C1NCCCCCCN(C(=O)Nc2ccccc2)[C@H]2C[C@H](c3nc(-c4cccnc4)no3)C[C@@H]12	none
COc1ccc(N2CCN(c3nc(C(=O)NCc4ccc(C)cc4)cs3)CC2)cc1	none
COc1ccc2c(CNCc3cccs3)c(C(=O)O)n(Cc3ccc(C)cc3)c2c1	none
CCc1ccccc1NC(=O)c1sc(-n2nc(C)c(Cc3ccc4c(c3)OCO4)c2C)nc1C	Pf Dd2 inh 4µM
C#CCNC(=O)c1cc(-c2cccc(C(F)(F)F)c2)c2nncn2n1	Pf Dd2 inh 14.1µM
CN1CC2(CCN(Cc3cccn3C)CC2)CC1C(=O)N1CCOCC1 (stereo not given)	none
O=C(NCc1ccccc1)N1CCC(N2CC(OCC3CC3)C23CCOCC3)CC1 (stereo not given)	none
O=C(Cc1ccc2c(c1)OCO2)N1CCNc2cnc(Nc3cccc(F)c3)nc2C1	none

Bioassay records (PubChem)
